# Results taken from PubChem BioAssay (EPA / NIEHS).
# Where “and” joins values, the source holds several entries; their conditions need not be identical. Equal entries are not always repeated. Calls of active or inactive are those of the source. Rule for the calls: active = hit-call score of the fitted dose curve at least 0.9, where 1 is the maximum; inactive = score below 0.9.
# Read-out: E-selectin (Homo sapiens) (UniProt P16581)
# Experiment: BSK_3C_Eselectin: BioMAP Diversity Plus: 3C Assay for Eselectin Biomarker Activity (AID 2283015)
# Conditions: primary human endothelial cells (HUVEC); actives raise or lower the signal
# Protocol: BSK_3C is a cell-based, multiplexed-readout assay that uses umbilical vein endothelium, a human vascular primary cell, with measurements taken at 24 hours after chemical dosing in a 96-well plate.BSK_3C_Eselectin is an assay component measured in the BSK_3C assay. It measures E-selectin antibody related to regulation of gene expression using ELISA technology.Data from the assay component BSK_3C_Eselectin was analyzed into 1 assay endpoint. This assay endpoint, BSK_3C_Eselectin, was analyzed with bidirectional fitting relative to DMSO as the negative control and baseline of activity. Using a type of binding reporter, gain or loss-of-signal activity can be used to understand changes in the signaling as they relate to the gene SELE. Furthermore, this assay endpoint can be referred to as a primary readout, because this assay has produced multiple assay endpoints where this one serves a signaling function. To generalize the intended target to other relatable targets, this assay endpoint is annotated to the cell adhesion molecules intended target family, where the subfamily is selectins.
# The levels of cell surface (or secreted, indicated by the prefix "s") biomarker endpoints were measured by ELISA. Overt cytotoxicity to cells in confluent adherent cultures (all systems other than the BT system) was assessed by measuring total protein levels using sulforhodamine B (SRB) staining in parallel cultures at the time of biomarker measurements, indicated as SRB endpoints. For proliferation assays for adherent cell types, individual cell types are cultured at sub-confluence and relative cell numbers quantified by SRB staining at time points optimized for each system (48 h: 3C and CASM3C systems; 72 h: BT and HDF3CGF systems; 96 h: SAg system). SRB was performed by staining cells with 0.1% SRB after fixation with 10% TCA and reading wells at 560 nm.Viability and proliferation of PBMC (T cells) was quantified by Alamar Blue reduction for the SAg and BT systems. For PBMC viability (referred to as PBMC Cytotoxicity within the assay endpoint names), cells were plated (75,000/well in a 96-well plate) and then chemical samples added for 1 h before addition of activators, SEB and TSST-1 (20 ng/mL final concentration each). Cells were incubated for 90 h. Then, Alamar Blue (20 uL/well) (Invitrogen, Cat DAL1100) was added for 6 h, and the plates were read with a fluorescence microplate reader at 546/580 nm (excitation/emission). For PBMC proliferation, cells were plated and activated as above but incubated for only 16 h prior to addition of Alamar Blue. Plates were read after 6 h.
# E-selectin (Homo sapiens), sequence (P16581 whole entry, looked up): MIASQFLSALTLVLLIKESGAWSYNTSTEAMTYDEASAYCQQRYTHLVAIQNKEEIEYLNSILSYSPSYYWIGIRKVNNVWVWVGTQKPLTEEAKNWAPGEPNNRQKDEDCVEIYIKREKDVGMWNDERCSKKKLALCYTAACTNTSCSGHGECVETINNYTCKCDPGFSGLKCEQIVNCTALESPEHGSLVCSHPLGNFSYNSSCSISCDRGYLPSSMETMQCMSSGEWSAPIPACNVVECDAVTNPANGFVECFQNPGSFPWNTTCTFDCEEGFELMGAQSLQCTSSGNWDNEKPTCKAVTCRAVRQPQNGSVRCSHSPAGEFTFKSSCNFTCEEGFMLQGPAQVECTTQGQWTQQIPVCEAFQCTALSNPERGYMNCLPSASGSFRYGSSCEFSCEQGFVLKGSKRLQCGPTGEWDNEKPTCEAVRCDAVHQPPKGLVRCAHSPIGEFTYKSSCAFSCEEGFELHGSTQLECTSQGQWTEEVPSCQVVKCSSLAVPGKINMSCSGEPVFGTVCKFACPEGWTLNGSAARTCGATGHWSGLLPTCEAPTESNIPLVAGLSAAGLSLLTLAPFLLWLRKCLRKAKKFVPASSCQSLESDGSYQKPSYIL
Structure (SMILES),outcome,AC50
O=C(Oc1ccccc1)c1ccccc1C(=O)Oc1ccccc1,inactive,–
Nc1cccc(N)n1,inactive,–
O=C1CCCCCCCCCCCN1,inactive,–
CC(c1cc(C(C)(C)C)cc(C(C)(C)C)c1O)c1cc(C(C)(C)C)cc(C(C)(C)C)c1O,–,1.21 µM (active)
C[N+](C)(C)CCCNS(=O)(=O)C(F)(F)C(F)(F)C(F)(F)C(F)(F)C(F)(F)C(F)(F)C(F)(F)C(F)(F)F,inactive,–
CCOC(=O)C1=NN(c2ccc(Cl)cc2Cl)C(C)(C(=O)OCC)C1 (stereo not given),inactive,–
c1ccc2c(c1)[nH]c1ccccc12,inactive,–
CCCCCCC=O,inactive,–
CCC1(C)C(=O)N(Cl)C(=O)N1Cl (stereo not given),inactive,–
CCCCCCCCCCCC(C)=O,–,33.7 µM (active)
CC1=CC=C(C(C)C)CC1,inactive,–
Cc1ccc([N+](=O)[O-])cc1N,inactive,–
CCCCCC1=CCCC1=O,inactive,–
O=C(O)C(F)(F)C(F)(F)C(F)(F)C(F)(F)C(=O)O,inactive,–
C=CC(=O)NCOCCCC,inactive,–
O=C1CCCCCCCCCCC1,inactive,–
CCN1CN(CC)CN(CC)C1,inactive,–
CCCC(C)C(=O)OCC (stereo not given),inactive,–
Oc1c(Cl)cc(Cl)c(Cl)c1Cl,–,27.7 µM (active)
CC(C)CCCCCOC(=O)CS,inactive,–

Structure (SMILES),outcome,AC50
CCNc1nc(NC(C)(C)C)nc(OC)n1,inactive,–
C=CC(=O)OCC(C)OCC(C)OCC(C)OC(=O)C=C (stereo not given),–,11 µM (active)
Clc1cc(Cl)c(Cl)c(Cl)c1Cl,inactive,–
c1ccc2sc(SSN3CCOCC3)nc2c1,–,11.8 µM (active)
c1ccc(Nc2cccc3ccccc23)cc1,–,31.5 µM (active) and 31.6 µM (active)
C=CC(=O)OCCCCCCCC(C)C,–,20 µM (active)
CC=C(C)C=CC=C(C)C,–,20 µM (active)
Oc1ccccc1Cc1ccccc1O,inactive,–
CCOC(=O)/C=C\C(=O)OCC,inactive,–
C1CNCCN1,inactive,–
Nc1ccc(C(=O)O)cc1,inactive,–
CCCCCCCO,inactive,–
O=C(Cl)c1c(Cl)c(Cl)c(C(=O)Cl)c(Cl)c1Cl,inactive,–
CCCCCCCCCCCC(=O)N(C)CC(=O)O,inactive,–
CC/C=C\CCOC(=O)c1ccccc1O,–,32.9 µM (active)
CCCCCCCCC(CO)CCCCCC (stereo not given),inactive,–
CC(C)c1cccc(C(C)C)c1N,inactive,–
Nc1nc(N)nc(-c2ccccc2)n1,inactive,–
Cc1c(O)cccc1O,inactive,–
CC=C(C)C(C)=O,inactive,–
